Measured values taken from PubChem BioAssay AID1159580 (chemical genetic matrix, 2015).
About 2,000 (36%) of roughly 5,500 compounds were called active. About 18% were inconclusive and are not listed. Cut-off read from the data, not from the text of the source: active = normalized growth mostly below about 0.91 (no sharp cut-off); inconclusive = no clear call, values can overlap the other calls; inactive = mostly above about 0.92. The list shows a part of the results.

Test: chemical genetic growth profiling, strain panel (AID 1159580);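 note: tested at 20 µM; growth read once vehicle control cultures reached saturation at 30 °C; 1 = growth at the plate median or of vehicle wells; lower values mean less growth of the strain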
Settings: S. cerevisiae deletion strains, growth OD
[1] = locus YNL128W, strain TEP1, stronger effect = lower value
[2] = locus YPL055C, strain LGE1, stronger effect = lower value

Measured: normalized growth

OC[C@H]1O[C@@H](n2cnc3c(NC4CCCC4)ncnc32)C(O)[C@H]1O (some centres undefined)
inactive: locus YAL013W, strain DEP1, stronger effect = lower value 0.994 | locus YAL040C, strain CLN3, stronger effect = lower value 0.989 | locus YER002W, strain NOP16, stronger effect = lower value 1.03 | locus YJR075W, strain HOC1, stronger effect = lower value 1.01 | locus YMR263W, strain SAP30, stronger effect = lower value 1.03 | [1] 1 | locus YNL175C, strain NOP13, stronger effect = lower value 1.03 | locus YNL197C, strain WHI3, stronger effect = lower value 1.04 | locus YNL224C, strain SQS1, stronger effect = lower value 1 | locus YOR083W, strain WHI5 (second series), stronger effect = lower value 1.03 | [2] 1.01

CC1(C)C(=O)CC[C@@]2(C)C1C[C@@H](O)[C@@]1(C)C3=CC(=O)O[C@@H](c4ccoc4)[C@]3(C)CCC21 (some centres undefined)
inactive: locus YAL021C, strain ccr4, stronger effect = lower value 1.02 | locus YAL026C, strain drs2, stronger effect = lower value 1.02 | locus YAL030W, strain snc1, stronger effect = lower value 1.02 | locus YBL061C, strain skt5, stronger effect = lower value 1.03 | locus YBR009C, strain hhf1, stronger effect = lower value 1.01 | locus YBR021W, strain FUR4, stronger effect = lower value 0.967 | locus YBR023C, strain chs3, stronger effect = lower value 1.02 | locus YBR171W, strain sec66, stronger effect = lower value 1.04 | locus YBR229C, strain ROT2, stronger effect = lower value 1.01 | locus YBR231C, strain swc5, stronger effect = lower value 1.01 | locus YBR279W, strain paf1, stronger effect = lower value 1.01 | locus YCL011C, strain gbp2, stronger effect = lower value 1.02 | locus YCL016C, strain dcc1, stronger effect = lower value 1.02 | locus YCL029C, strain bik1, stronger effect = lower value 0.999 | locus YCL069W, strain vba3, stronger effect = lower value 1.02 | locus YCR088W, strain abp1, stronger effect = lower value 1.02 | locus YDL005C, strain med2, stronger effect = lower value 1.05 | locus YDL035C, strain GPR1, stronger effect = lower value 1.01 | locus YDL040C, strain nat1, stronger effect = lower value 1.02 | locus YDL074C, strain BRE1, stronger effect = lower value 1.01 | locus YDL101C, strain DUN1, stronger effect = lower value 1.03 | locus YDL134C, strain PPH21, stronger effect = lower value 1.03 | locus YDL185W, strain tfp1, stronger effect = lower value 1.02 | locus YDL192W, strain arf1, stronger effect = lower value 0.987 | locus YDR001C, strain nth1, stronger effect = lower value 1.03 | locus YDR069C, strain doa4, stronger effect = lower value 1.01 | locus YDR101C, strain arx1, stronger effect = lower value 0.963 | locus YDR137W, strain rgp1, stronger effect = lower value 1.05 | locus YDR159W, strain sac3, stronger effect = lower value 1.05 | locus YDR162C, strain NBP2, stronger effect = lower value 1.01 | locus YDR195W, strain ref2 0.982 | locus YDR297W, strain sur2, stronger effect = lower value 1.02 | locus YDR318W, strain mcm21, stronger effect = lower value 1.01 | locus YDR334W, strain swr1, stronger effect = lower value 1.02 | locus YDR335W, strain msn5, stronger effect = lower value 1.01 | locus YDR388W, stronger effect = lower value 1 | locus YDR392W, strain spt3, stronger effect = lower value 1.03 | locus YDR502C, strain sam2, stronger effect = lower value 1.02 | locus YEL003W, strain gim4, stronger effect = lower value 1.02 | locus YEL037C, strain rad23, stronger effect = lower value 1.02 | locus YEL061C, strain CIN8 (second series), stronger effect = lower value 1.03 | locus YEL061C, strain CIN8, stronger effect = lower value 1 | locus YER015W, strain faa2, stronger effect = lower value 1.01 | locus YER016W, strain bim1, stronger effect = lower value 1.03 | locus YER110C, stronger effect = lower value 1 | locus YER111C, strain swi4, stronger effect = lower value 1.02 | locus YER155C, strain BEM2 (second series), stronger effect = lower value 1.03 | locus YER155C, strain BEM2, stronger effect = lower value 0.997 | locus YER167W, strain BCK2, stronger effect = lower value 0.989 | locus YFR010W, strain ubp6, stronger effect = lower value 1.01 | locus YGL078C, strain dbp3, stronger effect = lower value 1.03 | locus YGL086W, strain mad1, stronger effect = lower value 0.998 | locus YGL167C, strain pmr1, stronger effect = lower value 1.04 | locus YGL173C, strain kem1, stronger effect = lower value 1.03 | locus YGL227W, strain vid30, stronger effect = lower value 1.03 | locus YGL240W, strain doc1, stronger effect = lower value 1.02 | locus YGL248W, strain PDE1, stronger effect = lower value 1.03 | locus YGL253W, strain hxk2, stronger effect = lower value 1.01 | locus YGR135W, strain pre9, stronger effect = lower value 1.06 | locus YGR252W, strain gcn5, stronger effect = lower value 1 | locus YHR013C, strain ard1, stronger effect = lower value 1.03 | locus YHR027C, strain rpn1, stronger effect = lower value 1.02 | locus YHR079C, strain IRE1 (second series), stronger effect = lower value 0.998 | locus YHR094C, strain hxt1, stronger effect = lower value 0.991 | locus YHR129C, strain ARP1, stronger effect = lower value 1.01 | locus YHR142W, strain chs7, stronger effect = lower value 1.04 | locus YHR200W, strain rpn10, stronger effect = lower value 1 | locus YIL066C, strain RNR3, stronger effect = lower value 1 | locus YIL073C, strain SPO22, stronger effect = lower value 0.977 | locus YIL125W, strain kgd1, stronger effect = lower value 0.984 | locus YIR030C, strain dcg1, stronger effect = lower value 0.999 | locus YJL092W, strain hpr5, stronger effect = lower value 1.03 | locus YJL095W, strain BCK1 (second series), stronger effect = lower value 1.01 | locus YJL095W, strain BCK1, stronger effect = lower value 1.04 | locus YJL115W, strain asf1, stronger effect = lower value 1.04 | locus YJL129C, strain trk1, stronger effect = lower value 1.02 | locus YJL134W, strain LCB3, stronger effect = lower value 1 | locus YJL154C, strain vps35, stronger effect = lower value 1.02 | locus YJL164C, strain tpk1, stronger effect = lower value 1.02 | locus YJL166W, strain qcr8, stronger effect = lower value 1.02 | locus YJL168C, strain set2, stronger effect = lower value 1 | locus YJL187C, strain SWE1 (second series), stronger effect = lower value 1.04 | locus YJL187C, strain SWE1, stronger effect = lower value 1.02 | locus YKL009W, strain mrt4, stronger effect = lower value 1.02 | locus YKL068W, stronger effect = lower value 1 | locus YKL085W, strain MDH1 (second series), stronger effect = lower value 0.993 | locus YKL085W, strain MDH1, stronger effect = lower value 0.993 | locus YKL160W, strain elf1, stronger effect = lower value 1.02 | locus YKR001C, strain vps1, stronger effect = lower value 0.975 | locus YKR026C, strain gcn3, stronger effect = lower value 1.02 | locus YKR091W, strain srl3, stronger effect = lower value 1.03 | locus YLL001W, strain dnm1, stronger effect = lower value 1.03 | locus YLL026W, stronger effect = lower value 1.02 | locus YLL041C, strain sdh2, stronger effect = lower value 1 | locus YLR027C, strain aat2, stronger effect = lower value 1.02 | locus YLR039C, strain RIC1, stronger effect = lower value 1.05 | locus YLR058C, strain SHM2, stronger effect = lower value 1.01 | locus YLR102C, strain apc9, stronger effect = lower value 1.01 | locus YLR221C, strain rsa3, stronger effect = lower value 1.05 | locus YLR258W, strain gsy2, stronger effect = lower value 1.01 | locus YLR262C, strain YPT6 (second series), stronger effect = lower value 1.06 | locus YLR268W, strain sec22, stronger effect = lower value 0.976 | locus YLR320W, strain mms22, stronger effect = lower value 1.03 | locus YLR330W, strain CHS5, stronger effect = lower value 1 | locus YLR342W, strain FKS1, stronger effect = lower value 1.02 | locus YLR357W, strain rsc2, stronger effect = lower value 1.02 | locus YLR370C, strain arc18, stronger effect = lower value 1.02 | locus YLR371W, strain rom2, stronger effect = lower value 0.957 | locus YLR384C, strain iki3, stronger effect = lower value 1.03 | locus YLR418C, strain cdc73, stronger effect = lower value 1.05 | locus YML016C, strain PPZ1, stronger effect = lower value 1.01 | locus YML032C, strain rad52, stronger effect = lower value 0.987 | locus YML120C, strain ndi1, stronger effect = lower value 1.01 | locus YML124C, strain tub3, stronger effect = lower value 0.998 | locus YMR058W, strain fet3, stronger effect = lower value 1.01 | locus YMR078C, strain ctf18, stronger effect = lower value 1.01 | locus YMR125W, strain sto1, stronger effect = lower value 1.04 | locus YMR129W, stronger effect = lower value 1.03 | locus YMR205C, strain PFK2, stronger effect = lower value 1.05 | locus YMR223W, strain ubp8, stronger effect = lower value 1 | locus YMR231W, strain pep5, stronger effect = lower value 1.02 | locus YMR307W, strain GAS1, stronger effect = lower value 0.91 | locus YNL067W, strain RPL9B, stronger effect = lower value 1.04 | locus YNL071W, strain lat1, stronger effect = lower value 1.02 | [1] 1.01 | locus YNL153C, strain GIM3, stronger effect = lower value 1.04 | locus YNL209W, strain ssb2, stronger effect = lower value 1.03 | locus YNL233W, strain BNI4, stronger effect = lower value 1.03 | locus YNL248C, strain rpa49, stronger effect = lower value 1.03 | locus YNL250W, strain rad50, stronger effect = lower value 1.03 | locus YNL271C, strain bni1, stronger effect = lower value 0.999 | locus YNL298W, strain CLA4, stronger effect = lower value 0.997 | locus YNL307C, strain MCK1, stronger effect = lower value 1.01 | locus YNL322C, strain KRE1 (second series), stronger effect = lower value 1.03 | locus YNR049C, strain mso1, stronger effect = lower value 1.02 | locus YNR052C, strain pop2, stronger effect = lower value 1.04 | locus YOL012C, strain htz1 0.777 | locus YOL147C, strain pex11, stronger effect = lower value 0.991 | locus YOR001W, strain rrp6, stronger effect = lower value 1.03 | locus YOR061W, strain CKA2, stronger effect = lower value 1.01 | locus YOR069W, strain VPS5, stronger effect = lower value 1.01 | locus YOR070C, strain gyp1, stronger effect = lower value 1.02 | locus YOR080W, strain dia2, stronger effect = lower value 1.02 | locus YOR083W, strain WHI5, stronger effect = lower value 1.02 | locus YOR106W, strain vam3, stronger effect = lower value 1.05 | locus YOR136W, strain idh2, stronger effect = lower value 1.01 | locus YOR144C, strain elg1, stronger effect = lower value 0.997 | locus YOR184W, strain ser1, stronger effect = lower value 0.967 | locus YOR265W, strain rbl2, stronger effect = lower value 1.03 | locus YOR270C, strain vph1, stronger effect = lower value 1.04 | locus YOR290C, strain snf2, stronger effect = lower value 1.03 | locus YOR316C, strain cot1, stronger effect = lower value 1.01 | locus YPL051W, strain arl3, stronger effect = lower value 1.03 | [2] 1.01 | locus YPL078C, strain atp4, stronger effect = lower value 1 | locus YPL106C, strain sse1, stronger effect = lower value 1.02 | locus YPL240C, strain hsp82, stronger effect = lower value 1.01 | locus YPL241C, strain CIN2, stronger effect = lower value 0.996 | locus YPR119W, strain clb2, stronger effect = lower value 0.995 | locus YPR141C, strain kar3, stronger effect = lower value 0.99 | locus YPR163C, strain tif3, stronger effect = lower value 0.992 | locus YPR167C, strain met16, stronger effect = lower value 1.01 | strain wtn01, stronger effect = lower value 0.965
